# Data reported in PubChem BioAssay AID1851 (National Center for Advancing Translational Sciences (NCATS), 2009).
# The campaign covered roughly 16,000 compounds. About 5,800 (36%) were called active. Inconclusive results (about 23%) are left out. The list shows a part of the results. A number with no mark means an inactive call. Calls follow the shape of the dose curve; as a rule, active = well fitted curve in the direction sought with a large enough effect; inconclusive = small, poorly fitted or top-dose-only effect, or effect the other way; inactive = no such curve, though single readings can be large or run the other way.
# Target: Cytochrome P450 2C19 (Homo sapiens) (UniProt P33261)
# Sequence (P33261 whole entry, looked up): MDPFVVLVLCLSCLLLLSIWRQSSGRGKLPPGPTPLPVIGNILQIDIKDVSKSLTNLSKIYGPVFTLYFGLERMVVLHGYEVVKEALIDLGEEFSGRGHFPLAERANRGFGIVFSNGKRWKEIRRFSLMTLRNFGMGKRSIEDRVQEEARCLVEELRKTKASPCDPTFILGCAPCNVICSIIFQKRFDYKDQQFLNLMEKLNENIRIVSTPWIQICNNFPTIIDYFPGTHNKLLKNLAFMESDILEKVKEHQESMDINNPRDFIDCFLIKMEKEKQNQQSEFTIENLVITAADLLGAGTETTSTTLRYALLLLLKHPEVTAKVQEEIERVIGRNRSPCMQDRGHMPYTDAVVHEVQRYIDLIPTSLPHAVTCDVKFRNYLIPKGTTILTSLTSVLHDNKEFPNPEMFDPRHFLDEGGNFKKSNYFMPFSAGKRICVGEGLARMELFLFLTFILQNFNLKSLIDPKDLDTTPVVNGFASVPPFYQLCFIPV
# Assay: Cytochrome panel assay with activity outcomes
# Details: recombinant CYP, pro-luciferin dealkylation, luminescence, p450-cyp2c19; series mostly up to 57.1 µM
# % is scaled to controls: 0 for no effect and ±100 for the full control effect.
SMILES,AC50,"activity, negative = inhibition"
COc1ccc2c(c1OC)C(=O)N(C(C)C(=O)O)C2=O (stereo unspecified),inactive,–
CCNc1ncc2nc(-c3ccccc3)c(=O)n(C)c2n1,inactive,–
O=C(CSCc1c(F)cccc1Cl)NCC1CCCO1 (stereo unspecified),11.2 µM (active),–
CCCc1ncc(C[n+]2ccccc2C)c(N)n1,–,0.835% [at 25.6 µM]
COc1ccccc1-c1cncnc1NCc1cccnc1,3.16 µM (active),–
CN(C)c1ccc(-c2nccc(NCc3ccccc3)n2)cc1,25.1 µM (active),–
COc1cccc(Nc2ncc3nc(CCc4ccccc4)c(=O)n(CCC#N)c3n2)c1,inactive,–
Cc1cc(N)c2ccccc2[n+]1CCCCCCCCCC[n+]1c(C)cc(N)c2ccccc21,inactive,–
COc1cc(C)cc(OC)c1/C=C\C(=O)O,–,-0.542% [at 11.4 µM]
O=C1C(Cc2ccccc2)C(c2ccccc2)N1c1ccccc1 (stereo unspecified),1.26 µM (active),–
Nc1ccc(N(S(=O)(=O)c2ccccc2)S(=O)(=O)c2ccccc2)c(Cl)c1,0.158 µM (active),–
CCCCCCCC/C=C\CCCCCCCC(=O)NCc1ccc(O)c(OC)c1,inactive,–
COc1ccc(C(=O)Nc2ccc(OCC(F)(F)C(F)F)c(C(F)(F)F)c2)cc1OC,14.1 µM (active),–
COC(=O)CNC(c1ccccc1Cl)c1cc(Br)ccc1NC(=O)CCN1CCOCC1 (stereo unspecified),28.2 µM (active),–
CCOc1ccc(-c2nn(-c3ccccc3)cc2/C=C2\SC(N)=NC2=O)cc1C,11.2 µM (active),–
Cc1ccc(C(=O)NC2CCCCCC2)cc1N1CCCC1=O,inactive,–
C1=C(CN2CCOCC2)COc2c1cccc2OC[C@@H]1CNCCO1,inactive,–
CC(C)NC(=O)CSc1nnc(C2CC2)n1-c1ccccc1,inactive,–
CC(=O)c1ccc(S(=O)(=O)NC(=O)NC2CCCCC2)cc1,inactive,–
Cn1c(=O)c2[nH]c([C@@H]3CC(=O)C[C@H](c4nc5c([nH]4)c(=O)n(C)c(=O)n5C)N3)nc2n(C)c1=O,–,1.66% [at 11.4 µM]
CCOc1ccc(NC2=NCC(=O)N2Cc2cccs2)cc1,11.2 µM (active),–

SMILES,AC50,"activity, negative = inhibition"
Cc1ccc(CNC(=O)Cn2c(=O)oc3ccccc32)o1,3.55 µM (active),–
Cn1c(=O)cc(OCC(=O)NCc2cccnc2)c2ccccc21,inactive,–
COC(=O)[C@@]1(Cc2ccc(OC)cc2)[C@H]2c3cc(C(=O)N4CCCC4)n(CCCNc4ncc(C(F)(F)F)cc4Cl)c3C[C@H]2CN1C(=O)c1ccccc1,3.16 µM (active),–
CCOC(=O)c1cnc(-c2ccccc2)nc1Oc1ccccc1,14.1 µM (active),–
CCC(=O)Nc1ccccc1C(=O)OCC(=O)c1cccc2ccccc12,4.47 µM (active),–
CCOC(=O)c1cc(-c2ccc(Cl)cc2)nc2c1c(C)nn2CCC#N,14.1 µM (active),–
O=C(CN1CCN(S(=O)(=O)c2ccccc2)CC1)NC(=O)NCc1ccccc1,inactive,–
Cc1ccnc(NS(=O)(=O)c2ccc(N)cc2)n1,inactive,–
c1cncc(-c2cncnc2NC2CCNCC2)c1,inactive,–
CCOC(=O)C1=C[C@@]2(CC)CCCN3CCc4c(n1c1ccccc41)[C@H]32,inactive,–
COc1ccccc1N1CCN(CCCCN2C(=O)c3ccccc3C2=O)CC1,inactive,–
O=C(/C=C\c1ccc(O)c(O)c1)O[C@@H](Cc1ccc(O)c(O)c1)C(=O)O,inactive,–
COc1ccc(Oc2ncc3nc(-c4cccs4)c(=O)n(Cc4cccc(OC)c4)c3n2)cc1,inactive,–
O=S(=O)(O)c1ccc2cc(N=Nc3cc(S(=O)(=O)O)c4cccnc4c3O)ccc2c1,–,-22.6% [at 11.4 µM]
O=C(Nc1ccccc1)N1CCC2(CCNCC2)CC1,inactive,–
CCOc1cc2[nH]c(=O)n(CCCC(=O)NCc3ccc(OC)cc3)c(=O)c2cc1OCC,inactive,–
CS(=O)(=O)N1CCC2(CCN(Cc3ccncc3)CC2)CC1,inactive,–
CN1CCN(c2ccnc(-c3ccc(N(C)C)cc3)n2)CC1,inactive,–
N#CC1=C(N)OC2=C(C(=O)CCC2)C12CCC1(CC2)OCCO1,inactive,–
COc1cc(OC)cc(C(=O)NC(=S)Nc2ccc(Cl)c(C(=O)O)c2)c1,inactive,–
COc1cccc(/C(O)=C2/C(=O)C(=O)N(Cc3cccnc3)C2c2ccco2)c1 (stereo unspecified),14.1 µM (active),–

SMILES,AC50,"activity, negative = inhibition"
O=C(Oc1ccccc1)N1CCC[C@@]2(CCN(c3ncccn3)C2)C1,2.51 µM (active),–
CC(C)NC(=O)/C(=N\O)c1ccccc1,inactive,–
CCOC(=O)c1c(C)nc2c(c1-c1ccccc1)C(=O)CC(C)(C)C2,7.08 µM (active),–
Cc1ccccc1C(=O)NNC(=O)c1ccoc1C,inactive,–
COc1ccc(N=C2S/C(=C\c3ccc(C)s3)C(=O)N2CC(C)C)cc1,inactive,–
CCc1cccc(NC(=O)CN(C)S(=O)(=O)c2cnc[nH]2)c1,0.447 µM (active),–
Oc1ccc(Cn2c(-c3ccc(O)cc3)nc3ccccc32)cc1,–,87.1% [at 11.4 µM]
CO[C@H]1COC(=O)[C@H]2CCCN2C(=O)C/C=C\[C@@H](C)[C@H](OC)COC(=O)C/C=C\[C@@H]1C,–,19.4% [at 11.4 µM]
O=S(=O)(c1cccc2nsnc12)N1CCCC1,0.891 µM (active),–
O=C(CSCc1ccccc1)Nc1ccc(S(=O)(=O)N2CCOCC2)cc1,17.8 µM (active),–
CCN(CC)CCNc1ccc(CO)c2sc3ccccc3c(=O)c12,inactive,–
CCCN(CCC)CCCNC(=O)c1ccc2c(c1)N(CC)C(=O)c1ccccc1S2=O (stereo unspecified),inactive,–
CCN(c1ccccc1)S(=O)(=O)c1ccc(NC(=S)NC(=O)c2ccc(Br)o2)cc1,8.91 µM (active),–
CC(C)(C)C(=O)NNC(=O)CCCOc1ccc(Cl)cc1Cl,11.2 µM (active),–
CN1CCN(c2ncc3nc(-c4cccs4)c(=O)n(CCc4ccccc4)c3n2)CC1,inactive,–
CCOc1ccc(-n2cc(C(=O)NCc3ccco3)c3cc(OC)c(OC)cc3c2=O)cc1,inactive,–
O=C(NCc1cn(-c2ccccc2)nc1-c1ccccc1)c1cc([N+](=O)[O-])cc([N+](=O)[O-])c1,1.78 µM (active),–
COc1ccc2cc3cc(C(=O)NCCCN4CCOCC4)oc3nc2c1,inactive,–
CNC(=O)[C@H](C)[C@@H]1C[C@@]1(C)[C@@H](NC(=O)OCc1ccccc1)c1ccccc1,0.631 µM (active),–
